Measured values taken from PubChem BioAssay (NCI).
This is part of a sample that, as a whole, favours compounds with a hit. Of some 79,000 tested, about 15% had one in any assay. Activity calls are given as the source filed them. Rule as the data show it: active = growth inhibition above about 70%; inactive = the rest.

Key:
[1] = NCI Yeast Anticancer Drug Screen. Data for the wt1 strain (AID 149);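 also: 0% = growth of vehicle-treated wt1 cultures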; conditions: S. cerevisiae wt1 strain (SPY 50644) growth inhibition, stronger effect = higher value
Outline: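 Measured: growth of wt1 yeast under compound versus vehicle treatment, reported as inhibition.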

[2] = NCI Yeast Anticancer Drug Screen. Data for the rad50EPP+ strain (AID 151);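 also: 0% = growth of vehicle-treated control cultures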; conditions: S. cerevisiae rad50 mutant strain, stronger effect = higher value
Outline: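 rad50EPP+ yeast treated with test compounds. Readout: growth vs vehicle control.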

[3] = NCI Yeast Anticancer Drug Screen. Data for the mgt1 strain (AID 153); conditions: S. cerevisiae mgt1 mutant growth inhibition, stronger effect = higher value
Outline: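 Growth inhibition relative to vehicle controls was scored for the mgt1 yeast strain after compound exposure.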

[4] = NCI Yeast Anticancer Drug Screen. Data for the rad50 strain (AID 155);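 also: 0% = growth of vehicle-only cultures of the same strain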; conditions: S. cerevisiae rad50 strain growth inhibition, stronger effect = higher value
Outline: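 Growth of the mutant yeast was measured after compound exposure and referenced to vehicle-treated cultures.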

[5] = NCI Yeast Anticancer Drug Screen. Data for the mec2-1 strain (AID 157); conditions: S. cerevisiae mec2-1 strain, stronger effect = higher value
Outline: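 Growth inhibition is read against vehicle-treated controls after compound exposure of the mec2-1 yeast strain, which is defective in DNA damage repair or cell cycle control.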

[6] = NCI Yeast Anticancer Drug Screen. Data for the rad14 strain (AID 159);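 also: 0% = growth of vehicle-treated control cultures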; conditions: S. cerevisiae rad14 strain growth inhibition, stronger effect = higher value
Outline: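 Here, inhibition of yeast growth was measured after compound exposure, using a strain with a genetic defect in DNA damage repair and vehicle-treated cultures as the reference.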

[7] = NCI Yeast Anticancer Drug Screen. Data for the sgs1 mgt1 strain (AID 161);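 also: 0% = growth of cultures given vehicle only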; conditions: S. cerevisiae sgs1 mgt1 strain, stronger effect = higher value
Outline: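 This yeast growth screen uses a strain with defined DNA-repair lesions; compound-treated growth is compared with vehicle-treated growth.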

[8] = NCI Yeast Anticancer Drug Screen. Data for the CLN2oe strain (AID 163);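 also: 0% = growth of vehicle-only control cultures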; conditions: S. cerevisiae CLN2oe strain, stronger effect = higher value
Outline: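 Compound-treated yeast; growth vs vehicle ctrl = % inhibition. Genetically altered strain (cell-cycle control).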

[9] = NCI Yeast Anticancer Drug Screen. Data for the cln2 rad14 strain (AID 165);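 also: 0% = growth equal to vehicle treated cultures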; conditions: S. cerevisiae cln2 rad14 strain, stronger effect = higher value
Outline: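 Growth inhibition, relative to vehicle-treated controls, is the read-out. The test organism is a yeast strain with defined genetic alterations, cln2 rad14.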

[10] = NCI Yeast Anticancer Drug Screen. Data for the wt2 strain (AID 169);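 also: 0% = growth of vehicle-treated yeast cultures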; conditions: S. cerevisiae wt2 strain growth inhibition, stronger effect = higher value
Outline: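 Compound exposure of yeast; growth compared with vehicle controls; inhibition reported.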

[11] = NCI Yeast Anticancer Drug Screen. Data for the mlh1 strain (AID 171);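 also: 0% = growth of vehicle-treated control cultures of the same strain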; conditions: S. cerevisiae mlh1 strain growth inhibition, stronger effect = higher value
Outline: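 Compounds are applied to a genetically altered yeast strain, and its growth is compared with that of vehicle-treated cultures to give percent inhibition.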

[12] = NCI Yeast Anticancer Drug Screen. Data for the sgs1 strain (AID 173);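 also: 0% = growth of vehicle-only control cultures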; conditions: S. cerevisiae sgs1 mutant, stronger effect = higher value
Outline: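 Compounds applied to genetically altered yeast; growth compared with vehicle-treated cultures to give % inhibition.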

[13] = NCI Yeast Anticancer Drug Screen. Data for the mlh1 rad18 strain (AID 175); conditions: S. cerevisiae mlh1 rad18 strain growth inhibition, stronger effect = higher value
Outline: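 Cells of a genetically altered yeast strain, deficient in DNA damage repair, were treated with compound. Their growth was then compared with that of vehicle-treated cultures to give inhibition.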

[14] = NCI Yeast Anticancer Drug Screen. Data for the rad18 strain (AID 177); conditions: S. cerevisiae rad18 mutant growth inhibition, stronger effect = higher value
Outline: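 Compounds are applied to a repair-deficient yeast strain, and growth is compared with that of vehicle-treated cultures to give percent inhibition.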

[15] = NCI Yeast Anticancer Drug Screen. Data for the bub3 strain (AID 167); conditions: S. cerevisiae bub3 mutant strain, stronger effect = higher value
Outline: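 Whole-cell yeast assay. The mutant strain was incubated with compounds, and growth inhibition was determined by comparison with vehicle-treated cells.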

[16] = at 5.0 µM (retest, dose inferred, filed as 0.5)
[17] = at 50.0 µM (retest, dose inferred, filed as 5.0)

Measured: growth inhibition

CN(Cc1cccc2ccccc12)Cc1cccc2ccccc12
active: [4]; [17] 76%
inactive: [1]; at 1.2 µM 1% | [1]; at 3.7 µM 1% | [1]; at 11.0 µM -1% | [1]; at 33.0 µM -2% | [1]; at 100.0 µM -1% | [2]; at 1.2 µM -1% | [2]; at 3.7 µM 5% | [2]; at 11.0 µM 24% | [2]; at 33.0 µM 34% | [2]; at 100.0 µM 36% | [3]; at 1.2 µM -2% | [3]; at 3.7 µM -3% | [3]; at 11.0 µM -7% | [3]; at 33.0 µM -2% | [3]; at 100.0 µM 3% | [4]; at 1.2 µM 0% | [4]; at 3.7 µM -3% | [4]; [16] 1% | [4]; at 11.0 µM 7% | [4]; at 33.0 µM 6% | [4]; at 50.0 µM 60.5% | [4]; at 100.0 µM 9% | [5]; at 1.2 µM -2% | [5]; at 3.7 µM -2% | [5]; [16] 15% | [5]; at 11.0 µM -3% | [5]; at 33.0 µM 1% | [5]; [17] 26% | [5]; at 50.0 µM 16.7% | [5]; at 100.0 µM 11% | [6]; at 1.2 µM 0% | [6]; at 3.7 µM 2% | [6]; at 11.0 µM 0% | [6]; at 33.0 µM 13% | [6]; at 100.0 µM 30% | [7]; [16] 2% | [7]; [17] 51% | [7]; at 50.0 µM 59.7% | [8]; at 1.2 µM -3% | [8]; at 3.7 µM -6% | [8]; at 11.0 µM -18% | [8]; at 33.0 µM -15% | [8]; at 100.0 µM -17% | [9]; [16] -17% | [9]; [17] 10% | [9]; at 50.0 µM 33.2% | [10]; at 1.2 µM -2% | [10]; at 3.7 µM 0% | [10]; at 11.0 µM -4% | [10]; at 33.0 µM 3% | [10]; at 100.0 µM 9% | [11]; at 1.2 µM 4% | [11]; at 3.7 µM 2% | [11]; at 11.0 µM -2% | [11]; at 33.0 µM -10% | [11]; at 100.0 µM 13% | [12]; at 1.2 µM 2% | [12]; at 3.7 µM 2% | [12]; at 11.0 µM 2% | [12]; at 33.0 µM 19% | [12]; at 100.0 µM 24% | [13]; [16] -10% | [13]; [17] 41% | [13]; at 50.0 µM 57.8% | [14]; at 1.2 µM 9% | [14]; at 3.7 µM 6% | [14]; at 11.0 µM -20% | [14]; at 33.0 µM 11% | [14]; at 100.0 µM 6%

c1cncc(C(Nc2cccc3cccnc23)Nc2cccc3cccnc23)c1
inactive: [1]; at 1.2 µM 0% | [1]; at 3.7 µM 0% | [1]; at 11.0 µM 1% | [1]; at 33.0 µM 2% | [1]; at 100.0 µM 0% | [2]; at 1.2 µM 1% | [2]; at 3.7 µM 14% | [2]; at 11.0 µM 31% | [2]; at 33.0 µM 47% | [2]; at 100.0 µM 55% | [3]; at 1.2 µM 4% | [3]; at 3.7 µM 1% | [3]; at 11.0 µM 3% | [3]; at 33.0 µM -70% | [3]; at 100.0 µM -45% | [4]; at 1.2 µM -103% | [4]; at 3.7 µM 52% | [4]; [16] 25% | [4]; at 11.0 µM 61% | [4]; [17] 44% | [5]; at 1.2 µM 2% | [5]; at 3.7 µM 1% | [5]; [16] -26% | [5]; at 11.0 µM 5% | [5]; at 33.0 µM 12% | [5]; [17] -2% | [5]; at 50.0 µM 44.8% | [5]; at 100.0 µM 15% | [6]; at 1.2 µM 0% | [6]; at 3.7 µM 9% | [6]; at 11.0 µM 15% | [6]; at 33.0 µM 25% | [6]; at 100.0 µM 47% | [7]; [16] 28% | [7]; [17] 53% | [7]; at 50.0 µM 54.4% | [8]; at 1.2 µM 6% | [8]; at 3.7 µM 3% | [8]; at 11.0 µM 3% | [8]; at 33.0 µM 3% | [8]; at 100.0 µM 2% | [9]; [16] 1% | [9]; [17] 6% | [9]; at 50.0 µM 27.9% | [15]; at 1.2 µM 1% | [15]; at 3.7 µM 4% | [15]; [16] -10% | [15]; at 11.0 µM -7% | [15]; at 33.0 µM -11% | [15]; [17] -12% | [15]; at 50.0 µM -13.8% | [15]; at 100.0 µM -8% | [10]; at 1.2 µM 0% | [10]; at 3.7 µM 9% | [10]; at 11.0 µM 0% | [10]; at 33.0 µM 2% | [10]; at 100.0 µM -1% | [11]; at 1.2 µM 3% | [11]; at 3.7 µM 1% | [11]; at 11.0 µM 1% | [11]; at 33.0 µM 4% | [11]; at 100.0 µM 2% | [13]; [16] 25% | [13]; [17] 40% | [14]; at 1.2 µM 36%
active: [4]; at 33.0 µM 76% | [4]; at 50.0 µM 75.8% | [4]; at 100.0 µM 81% | [13]; at 50.0 µM 77.2% | [14]; at 3.7 µM 89% | [14]; at 11.0 µM 92% | [14]; at 33.0 µM 94% | [14]; at 100.0 µM 94%
